Compound activity as filed in PubChem.
The list is not random: actives were taken first. Their share in the collection is about 21%.
CHX counter – Cycloheximide Counterscreen for Small Molecule Inhibitors of Shiga Toxin; max response, %; cell reporter, cycloheximide protein synthesis inhibition counterscreen; AID 2314, 2010; 300,000 compounds, 12% hits; in the data active means max response mostly above about 13%, no sharp cut-off; inactive means mostly below about 14%; further: read at 38.3 µM for the half of the compounds with a filed dose; 0% is about no effect
Pf growth 48h – Primary qHTS for delayed death inhibitors of the malarial parasite plastid, 48 hour incubation; P. falciparum luciferase growth in erythrocytes, 48 h; Potency, µM (titrated, usually from 28.7 µM), for the others: top-dose activity change, negative = inhibition, usual class: inhibitors; 310,000 compounds, 5.9% hits; AID 504832, 2011; further: potency means the concentration at half of the fitted maximal effect; on the % scale 0 is the no-effect control and ±100 the full control effect
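A one-generation exposure of luciferase-tagged malaria parasites in RPMI 1640/Albumax erythrocyte culture, 37 C and 5% CO2. Inhibition is inferred from decreased luminescence after adding detection reagent.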
Shiga inhibitor – A qHTS for Small Molecule Inhibitors of Shiga Toxin; inhibition, % at 38.7 µM; 290,000 compounds, 9.2% hits; Vero cells, Shiga toxin protein synthesis inhibition reporter; in the data active means inhibition mostly above about 28%, no sharp cut-off; inactive means mostly below about 43%; further: 0% is about no effect
Pf growth 96h – Primary qHTS for delayed death inhibitors of the malarial parasite plastid, 96 hour incubation | P. falciparum luciferase reporter growth, 96 h | Potency, µM (series often up to 28.7 µM), inactives show top-dose activity change, negative = inhibition, most hits filed as inhibitors | 320,000 compounds, 6.9% hits | AID 504834, 2011; further: potency means the concentration at half of the fitted maximal effect; on the % scale 0 is the no-effect control and ±100 the full control effect
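Readout is luminescence from an integrated firefly luciferase in P. falciparum. Red cells, 2% hematocrit and 0.05% parasitemia final, were cultured with compound through two parasite generations (96 hours) at 37 C, 5% CO2.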
Numbers without * were called inactive; ? = inconclusive; · = no result shown; [ ] = remark or other dose. Unless noted, the call rests on the fitted dose curve; in most records, active means well fitted inhibition curve with a large enough effect; inconclusive means small, poorly fitted or top-dose-only effect, or another doubt; inactive means no such curve, though single readings can be large or run the other way.

SMILES	CHX counter	Pf growth 48h	Shiga inhibitor	Pf growth 96h
N#C/C(=C(/O)COC(=O)Cc1c[nH]c2ccccc12)c1nc2ccccc2[nH]1	14.1*	8.2%	65.5*	?
N#C/C(=C\Nc1ccc2c(c1)OCCO2)C(=O)NCc1ccco1	19.5	43.6%	31.6*	47.3%
CC1Cc2cc(C(=O)O)ccc2O1 (stereo not given)	3.0	5.7%	-2.8	41.3%
CCOc1ccc(-n2nnnc2SCC(=O)Nc2cccc(O)c2)cc1	6.9	-8.9%	-14.0	-14.4%
COc1ccc(CC(=O)Nc2cccc(-c3ccc4nncn4n3)c2)cc1OC	5.6	-9.3%	-15.0	-8.6%
CC(C)OC(=O)c1c(-c2ccccc2)c(-c2ccccc2)nn(C)c1=O	-3.7	·	1.2	·
O=c1cnc2cc([N+](=O)[O-])ccc2[nH]1	-3.8	16.0%	-4.3	1.4%
O=C(NNc1c2ccccc2nc2ccccc12)c1ccccc1O	24.9*	?	27.4	10.4µM*
Cc1ccc(NS(=O)(=O)c2cc(C(=O)NCCCN(C)C)ccc2Cl)cc1Cl	·	6.57µM*	·	?
CC[C@@H]1OC(=O)[C@H](C)[C@H](O[C@@H]2C[C@](C)(OC)[C@H](O)[C@H](C)O2)[C@H](C)[C@H](O[C@@H]2O[C@@H](C)C[C@@H](N(C)C)[C@@H]2O)[C@](C)(O)C[C@H](C)C(=NOCOCCOC)[C@H](C)[C@H](O)[C@]1(C)O	·	-5.4%[12.8 µM]	·	1.61µM*
CCN(C(=O)c1cc2c(=O)n3ccccc3nc2s1)C1CCCCC1	17.6	?	43.6*	20.1%
Oc1csc(Cc2nc(-c3ccc4ccccc4c3)cs2)n1	38.2*	81.7%	58.9*	160.4%
N=c1oc2ccccc2cc1C(=O)Nc1cccc(F)c1	40.7*	30.0%	73.2*	?
CC1CCCC(NC(=S)NC(=O)c2cncc(Br)c2)C1C (stereo not given)	-1.8	13.1µM*	17.7	23.3%
COc1cc(C(=O)NCCSc2ccc(Cl)cc2)cc(OC)c1OC	-2.4	?	-4.7	?
COC(=O)C1=C(c2c(C)noc2C)C[C@@H]2CC[C@H]1N2C(=O)NCc1ccc(C(F)(F)F)cc1	·	?	·	-25.8%
Cc1ccc(C(=O)C[n+]2ccc3ccccc3c2)cc1	22.1*	-35.2%	44.7	-26.8%
COc1ccc(C2=NN(c3ccc(C=O)cc3)C(c3ccccc3)C2)cc1 (stereo not given)	-3.6	?	19.8	?
COc1ccccc1-c1nnc(SCC(=O)N2CCCC2)o1	8.8	18.2%	39.6*	268.0%
Cc1nc2ncccn2c1-c1csc(Nc2ccccc2)n1	13.3	3.29µM*	21.5	5.9%
CCOn1c(=O)c(-c2cccs2)[n+]([O-])c2ccccc21	14.6	·	-3.6	-35.5%
Cn1c(CN2CCCC2)nc2cc(NC(=O)Nc3ccccc3)ccc21	17.7*	12.1%	43.8	·
O=C(CCc1ccccc1)NNC(=O)C12CC3CC(CC(C3)C1)C2	20.7*	-2.0%	45.3	83.0%
CN1CCN(Cc2cn(C)c3ccccc23)CC1CCO (stereo not given)	-1.8	9.3%	-5.3	?
O=C(Nc1ccccc1N1CCOCC1)c1ccco1	-4.5	5.2%	-7.6	39.9%
SMILES	CHX counter	Pf growth 48h	Shiga inhibitor	Pf growth 96h
COc1cc(-c2nc(C)c(C(C)=O)n2O)ccc1OCC(=O)Nc1ccc(Cl)cc1	-2.1	?	-11.6	?
COc1ccc(-c2csc(-n3cccn3)n2)cc1	62.4*	87.2%	66.3*	194.1%
O=C(NCC1CCCC(CNC(=O)Nc2ccc(Cl)cn2)C1)Nc1ccc(Cl)cn1 (stereo not given)	9.3	?	37.3	?
COc1ccc(CC(=O)Nc2ccc(-c3nnc(-c4ccccc4)o3)cc2)cc1OC	15.3*	-5.4%	9.7	·
Nc1nc2n(n1)C1(CCCCC1)C1=C(CCCC1)N2	-1.2	-0.9%	-11.8	10.4µM*
COc1ccc(OC2CCN(S(=O)(=O)c3ccc(OC)cc3)CC2)cc1	2.6	-7.4%[0.00184 µM]	14.0	?
O=C(Nc1nc2ccsc2c(=O)s1)c1ccc(F)cc1Cl	33.0*	167.3%	73.4*	144.0%
